# Experimental data reported in PubChem BioAssay (NCATS).
# Inconclusive results are not listed. Entries that show only a call come without a potency. Activity calls are given as the source filed them. Unless noted, calls follow the shape of the dose curve; as a rule, active = well fitted curve in the direction sought with a large enough effect; inconclusive = small, poorly fitted or top-dose-only effect, or another doubt; inactive = no such curve, though single readings can be large; an effect the other way counts as inactive or inconclusive.
# Legend:
# [1] = molecular target: Glucocorticoid receptor (Homo sapiens) (UniProt P04150); experiment: GR-GFP Redistribution (AID 450;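 active = compounds whose dose series gives a full or clear partial fitted curve of increased nuclear translocation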; also: potency is read from the fitted curve at half-maximal effect); conditions: U2OS GR-GFP nuclear translocation, laser cytometry, 2 h
# Sequence of Glucocorticoid receptor (Homo sapiens) (P04150 whole entry, looked up, the tested form may be a part): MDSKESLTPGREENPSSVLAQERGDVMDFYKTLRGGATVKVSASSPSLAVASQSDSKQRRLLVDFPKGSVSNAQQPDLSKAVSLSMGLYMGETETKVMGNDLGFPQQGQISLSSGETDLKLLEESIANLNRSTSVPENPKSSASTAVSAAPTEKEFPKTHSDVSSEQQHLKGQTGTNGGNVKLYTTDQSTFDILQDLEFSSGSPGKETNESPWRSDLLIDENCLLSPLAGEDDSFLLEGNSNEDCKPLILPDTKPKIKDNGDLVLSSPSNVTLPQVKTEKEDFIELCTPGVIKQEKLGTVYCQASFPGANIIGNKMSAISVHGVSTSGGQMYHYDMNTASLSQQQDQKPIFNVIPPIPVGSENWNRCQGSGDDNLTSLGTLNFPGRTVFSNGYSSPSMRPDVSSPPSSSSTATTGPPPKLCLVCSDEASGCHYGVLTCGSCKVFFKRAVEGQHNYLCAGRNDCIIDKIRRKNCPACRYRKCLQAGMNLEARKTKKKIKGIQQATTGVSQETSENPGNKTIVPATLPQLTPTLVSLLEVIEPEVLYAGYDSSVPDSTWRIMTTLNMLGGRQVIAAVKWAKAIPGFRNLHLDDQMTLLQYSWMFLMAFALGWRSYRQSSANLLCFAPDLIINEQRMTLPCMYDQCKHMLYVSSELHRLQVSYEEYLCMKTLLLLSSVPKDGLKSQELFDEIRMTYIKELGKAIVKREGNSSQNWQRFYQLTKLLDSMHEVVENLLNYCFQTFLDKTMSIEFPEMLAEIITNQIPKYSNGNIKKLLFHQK
# [2] = molecular target: Glucocorticoid receptor (Homo sapiens) (UniProt P04150); experiment: GR-EFC Redistribution (AID 451; calls by dose curve; also: potency is read from the fitted curve at half-maximal effect); conditions: CHO-K1 GR-EFC translocation, beta-gal luminescence, 2 h
# How it was run: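 CHO-K1 cells stably expressing nuclear-localized β-gal enzyme acceptor and GR fused C-terminally to the enzyme donor fragment; ligand-driven nuclear translocation restores β-gal by complementation. Compounds titrated up to 46 uM final, 2 h at 37 °C; luminescence read.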
# [3] = molecular target: Mitogen-activated protein kinase 10 (Mus musculus) (UniProt Q61831); experiment: JNK3 AlphaScreen Assay (AID 530; active = well fitted curve in either direction with a large enough effect, not every such curve was filed as active;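 also: kinase came from lysate of stimulated human HepG2 cells; signal reports phosphorylation of biotinylated GST-cJun 1-79 at Ser73 with 10 µM ATP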); conditions: JNK3 lysate, c-Jun phosphorylation; series mostly up to 25.6 µM
# How it was run: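 JNK3 came from HepG2 lysates pre-activated with IL-1beta and TNF-alpha and phosphorylated biotinylated GST-cJun (1-79) at 10 uM ATP, pH 7.6, room temperature. Compounds were titrated. AlphaScreen signal used anti-phospho-cJun (Ser73) antibody.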
# [4] = qHTS Assay for Lipid Storage Modulators (AID 1519; calls by dose curve); conditions: Drosophila S3 cells, BODIPY lipid droplet/cell ratio, laser cytometry, cells loaded with oleic acid; for activity change, negative = inhibition: at 25.7 µM (top of the series)
# How it was run: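 Cells seeded at 5,000 per well were treated with compounds over a concentration series and loaded with oleic acid (400 uM, as added). Lipid droplet fluorescence (488 nm excitation, 500-530 nm channel) was read by laser-scanning cytometry and normalized to 20 uM Triacsin C.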
# [5] = molecular target: Ubiquitin carboxyl-terminal hydrolase 1 (Homo sapiens) (UniProt O94782); experiment: Inhibitors of USP1/UAF1: Pilot qHTS (AID 504865); conditions: purified USP1/UAF1, Ub-rhodamine cleavage fluorescence; series mostly up to 114 µM;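 also: rhodamine fluorescence freed from ubiquitin-rhodamine substrate followed over time; top concentration of the series differs between compounds; nearly all actives have a fitted effect of over 35% in size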
# Sequence of Ubiquitin carboxyl-terminal hydrolase 1 (Homo sapiens) (O94782 whole entry, looked up): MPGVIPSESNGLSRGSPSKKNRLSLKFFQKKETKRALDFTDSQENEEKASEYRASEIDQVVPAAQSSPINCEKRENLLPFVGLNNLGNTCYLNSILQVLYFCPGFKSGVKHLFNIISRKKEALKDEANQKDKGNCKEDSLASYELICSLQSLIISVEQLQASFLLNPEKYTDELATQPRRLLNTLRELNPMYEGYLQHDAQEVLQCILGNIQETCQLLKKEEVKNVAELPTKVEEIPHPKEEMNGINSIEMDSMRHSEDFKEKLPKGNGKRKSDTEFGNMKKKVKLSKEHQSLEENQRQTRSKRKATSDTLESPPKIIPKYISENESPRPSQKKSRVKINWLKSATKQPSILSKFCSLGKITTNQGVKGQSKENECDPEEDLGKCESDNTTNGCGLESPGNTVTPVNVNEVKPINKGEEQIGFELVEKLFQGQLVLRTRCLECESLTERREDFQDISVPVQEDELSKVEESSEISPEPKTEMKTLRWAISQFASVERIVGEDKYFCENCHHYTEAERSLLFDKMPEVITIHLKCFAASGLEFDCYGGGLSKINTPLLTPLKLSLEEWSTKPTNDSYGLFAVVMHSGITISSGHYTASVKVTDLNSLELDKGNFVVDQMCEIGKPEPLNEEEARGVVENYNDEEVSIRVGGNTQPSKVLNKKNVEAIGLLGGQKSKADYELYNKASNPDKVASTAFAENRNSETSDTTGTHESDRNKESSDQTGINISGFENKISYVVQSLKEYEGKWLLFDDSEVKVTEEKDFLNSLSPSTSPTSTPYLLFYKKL
# How it was run: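 USP1/UAF1 complex (1nM) preincubated with compound 15 min at room temperature, then Ub-Rho substrate (150nM final) added. Fluorescence read kinetically at 480/540 nm, 6 reads every 60 seconds. Buffer: 50mM HEPES pH 7.8, 0.5mM EDTA, 0.1 mg/ml BSA, 1mM TCEP, 0.01% Tween-20.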
# [6] = molecular target: ATP-dependent 6-phosphofructokinase (Trypanosoma brucei brucei) (UniProt O15648); experiment: qHTS Assay to Find Inhibitors of T. brucei phosphofructokinase: hit validation (AID 492961);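 also: luminescence reports ADP formed as PFK phosphorylates fructose-6-phosphate with ATP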; conditions: T. brucei PFK, ADP-Glo luminescence; series mostly up to 24.3 µM
# Sequence of ATP-dependent 6-phosphofructokinase (Trypanosoma brucei brucei) (O15648 whole entry, looked up): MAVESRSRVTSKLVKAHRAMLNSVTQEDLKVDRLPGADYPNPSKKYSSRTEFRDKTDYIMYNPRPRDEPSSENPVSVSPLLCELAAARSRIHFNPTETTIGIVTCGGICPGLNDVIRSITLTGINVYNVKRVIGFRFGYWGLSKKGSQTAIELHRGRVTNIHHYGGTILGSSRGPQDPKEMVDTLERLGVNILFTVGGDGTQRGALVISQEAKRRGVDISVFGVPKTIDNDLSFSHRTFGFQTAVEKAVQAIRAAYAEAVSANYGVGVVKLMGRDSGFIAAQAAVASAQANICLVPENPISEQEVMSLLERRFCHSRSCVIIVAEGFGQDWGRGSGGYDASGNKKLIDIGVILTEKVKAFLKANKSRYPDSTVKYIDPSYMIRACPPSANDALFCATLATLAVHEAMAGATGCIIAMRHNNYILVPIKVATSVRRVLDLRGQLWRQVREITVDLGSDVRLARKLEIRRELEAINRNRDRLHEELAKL
# How it was run: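 Percent activity derived from corrected luminescence, normalized between 0x and 1x enzyme controls, then fitted to concentration-response curves. Conditions: 1.25 nM PFK, 0.1 mM ATP, 0.5 mM F6P, 45 min RT.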
# [7] = qHTS profiling for inhibitors of Plasmodium falciparum proliferation (AID 504749); also: nearly all actives have a fitted effect of over 60% in size; also: potency is read from the fitted curve at half-maximal effect; conditions: P. falciparum in erythrocytes, SYBR Green DNA, 72 h, at 12.8 µM (top of the series)
# How it was run: (§1)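 P. falciparum-infected erythrocytes (0.3% parasitemia, 2.5% hematocrit final) were exposed to compounds for 72 h at 37 C in 5% CO2, then lysed with SYBR Green buffer overnight at room temperature; parasite DNA fluorescence was normalized to artemisinin and DMSO controls.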
# [8] = tested on: 3D7; experiment: as above; conditions: P. falciparum in erythrocytes, SYBR Green DNA, 72 h; series mostly up to 12.8 µM
# How it was run: as §1
# [9] = tested on: AS120; experiment: as above; conditions: P. falciparum in erythrocytes, SYBR Green DNA, 72 h; series mostly up to 12.8 µM
# How it was run: as §1
# [10] = tested on: C2A; experiment: as above; conditions: P. falciparum in erythrocytes, SYBR Green DNA, 72 h; series mostly up to 12.8 µM
# How it was run: as §1
# [11] = tested on: CP217; experiment: as above; conditions: P. falciparum in erythrocytes, SYBR Green DNA, 72 h; series mostly up to 12.8 µM
# How it was run: as §1
# [12] = tested on: CP237; experiment: as above; conditions: P. falciparum in erythrocytes, SYBR Green DNA, 72 h; series mostly up to 12.8 µM
# How it was run: as §1
# [13] = tested on: CP238; experiment: as above; conditions: P. falciparum in erythrocytes, SYBR Green DNA, 72 h; series mostly up to 12.8 µM
# How it was run: as §1
# [14] = tested on: CP252; experiment: as above; conditions: P. falciparum in erythrocytes, SYBR Green DNA, 72 h; series mostly up to 12.8 µM
# How it was run: as §1
# [15] = tested on: CP262; experiment: as above; conditions: P. falciparum in erythrocytes, SYBR Green DNA, 72 h; series mostly up to 12.8 µM
# How it was run: as §1
# [16] = tested on: CP269; experiment: as above; conditions: P. falciparum in erythrocytes, SYBR Green DNA, 72 h; series mostly up to 12.8 µM
# How it was run: as §1
# [17] = tested on: CP297; experiment: as above; conditions: P. falciparum in erythrocytes, SYBR Green DNA, 72 h; series mostly up to 12.8 µM
# How it was run: as §1
# [18] = tested on: ECU; experiment: as above; conditions: P. falciparum in erythrocytes, SYBR Green DNA, 72 h; series mostly up to 12.8 µM
# How it was run: as §1
# [19] = tested on: PAD; experiment: as above; conditions: P. falciparum in erythrocytes, SYBR Green DNA, 72 h; series mostly up to 12.8 µM
# How it was run: as §1
# [20] = tested on: SC27B; experiment: as above; conditions: P. falciparum in erythrocytes, SYBR Green DNA, 72 h; series mostly up to 12.8 µM
# How it was run: as §1
# [21] = measured here: cell count channel max response
# [22] = measured here: lipid channel max response
smiles,measurement,setting,value
C1CCC(C(C[C@@H]2CCCCN2)C2CCCCC2)CC1,Potency,[1],> 20.6 µM (inactive)
same,Potency,[2],> 20.6 µM (inactive)
same,Potency,[3],inactive
same,"activity change, negative = inhibition",[4],-4.85% (inactive)
same,max response,[4]; [21],-11.9%
same,max response,[4]; [22],-15.6%
same,Potency,[5],inactive
CO[C@]1(NC(=O)[C@H](C(=O)O)c2ccc(O)cc2)C(=O)N2C(C(=O)O)=C(CSc3nnnn3C)CO[C@H]21,Potency,[1],> 20.6 µM (inactive)
same,Potency,[2],> 20.6 µM (inactive)
same,Potency,[3],inactive
same,"activity change, negative = inhibition",[4],-4% (inactive)
same,max response,[4]; [21],-7.15%
same,max response,[4]; [22],-8.95%
same,outcome,[6],inactive
same,Potency,[5],inactive
same,"activity, negative = inhibition",[7]; parasite line A,8.42% (inactive)
same,"activity, negative = inhibition",[7]; parasite line B,2.41% (inactive)
same,Potency,[8],inactive
same,Potency,[9],inactive
same,Potency,[10],inactive
same,Potency,[11],inactive
same,Potency,[12],inactive
same,Potency,[13],inactive
same,Potency,[14],inactive
same,Potency,[15],inactive
same,Potency,[16],inactive
same,Potency,[17],inactive
same,Potency,[18],inactive
same,Potency,[19],inactive
same,Potency,[20],inactive
O[C@@](CCN1CCCCC1)(c1ccccc1)[C@@H]1C[C@H]2C=C[C@@H]1C2,Potency,[1],> 20.6 µM (inactive)
same,Potency,[2],> 20.6 µM (inactive)
same,Potency,[3],inactive
same,"activity change, negative = inhibition",[4],1.83% (inactive)
same,max response,[4]; [21],-4.18%
same,max response,[4]; [22],-2.67%
same,Potency,[5],inactive
COC(=O)[C@@H]1[C@@H]2C[C@H]3c4[nH]c5cc(OC)ccc5c4CCN3C[C@@H]2C[C@H](OC(=O)/C=C\c2cc(OC)c(OC)c(OC)c2)[C@H]1OC,Potency,[1],> 20.6 µM (inactive)
same,Potency,[2],> 20.6 µM (inactive)
same,"activity change, negative = inhibition",[4],-1.81% (inactive)
same,max response,[4]; [21],-4.11%
same,max response,[4]; [22],-3.85%
same,outcome,[6],inactive
same,Potency,[5],inactive
same,Potency,[9],3.55 µM (active)
same,Potency,[11],3.55 µM (active)
same,Potency,[15],inactive
CC1(C)S[C@@H]2[C@H](NC(=O)[C@@H](N)c3ccccc3)C(=O)N2[C@H]1C(=O)O[C@H]1OC(=O)c2ccccc21,Potency,[3],inactive
same,"activity change, negative = inhibition",[4],-2.68% (inactive)
same,max response,[4]; [21],-27.2%
same,max response,[4]; [22],-29.9%
same,outcome,[6],inactive
same,"activity, negative = inhibition",[7]; parasite line A,9.34% (inactive)
same,"activity, negative = inhibition",[7]; parasite line B,6.7% (inactive)
same,Potency,[8],inactive
same,Potency,[9],inactive
same,Potency,[10],inactive
same,Potency,[11],inactive
same,Potency,[12],inactive
same,Potency,[13],inactive
same,Potency,[14],inactive
same,Potency,[15],inactive
same,Potency,[16],inactive
same,Potency,[17],inactive
same,Potency,[18],inactive
same,Potency,[19],inactive
same,Potency,[20],inactive
O=C(OC[C@@H](O)CO)c1ccccc1Nc1ccnc2cc(Cl)ccc12,Potency,[3],inactive
same,"activity change, negative = inhibition",[4],-2.54% (inactive)
same,max response,[4]; [21],9.55%
same,max response,[4]; [22],3.2%
same,outcome,[6],inactive
same,"activity, negative = inhibition",[7]; parasite line A,-14.6% (inactive)
same,"activity, negative = inhibition",[7]; parasite line B,-22.4% (inactive)
same,Potency,[8],inactive
same,Potency,[9],inactive
same,Potency,[10],inactive
same,Potency,[11],inactive
same,Potency,[12],inactive
same,Potency,[13],inactive
same,Potency,[14],inactive
same,Potency,[15],inactive
same,Potency,[16],inactive
same,Potency,[17],inactive
same,Potency,[18],inactive
same,Potency,[20],inactive
